Assay [1] addresses Lysosomal acid glucosylceramidase (Homo sapiens) (UniProt P04062). The assay can be described thus: Glucocerebrosidase-p2 (AID 348; in the data active = potency below about 10 µM; note: potency is the fitted concentration of half-maximal effect). Particulars: purified GBA, blue fluorogenic substrate, 40 min. Summed up:
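Compounds titrated from 0.6 nM upwards against 0.2 nM enzyme in pH 5.9 citric acid/KH2PO4, taurocholate, tween-20; blue fluorogenic substrate 80 uM, 40 min room temperature, stopped and read Ex 365/Em 440 for AC50.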

Assay [2] has as its target Cytochrome P450 1A2 (Homo sapiens) (UniProt P05177). The assay can be described thus: p450-cyp1a2 (AID 410; calls by dose curve; note: potency is the fitted concentration of half-maximal effect). To be noted: recombinant CYP1A2, luciferin-ME demethylation, luminescence; series mostly up to 11.4 µM. Summed up: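 20nM CYP1A2 with 100uM Luciferin-ME (at Km) in 100mM KPO4; compound preincubated 10 min, NADPH regeneration added, 60 min at room temperature. Luciferin quantified by luminescence after detection reagent; normalized to 57 uM furafylline.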

Assay [3] can be described thus: NFAT Signaling Pathway (AID 444).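 Note: carbachol stimulus at about its EC50 of 1 µM final; % is set by controls: 0 for no effect and ±100 for the full control effect.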 Particulars: Jurkat NFAT-bla M1, carbachol, beta-lactamase ratio, 5 h; at 7.69 µM (top of the series) unless noted. The method, boiled down:
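Jurkat cells carrying an NFAT-driven β-lactamase reporter and co-transfected muscarinic M1 receptor were treated with compound plus carbachol (1 uM final, an EC50 level) for 5 h at 37 °C. CCF4 loading followed for 1 h at RT; 460/530 nm ratio gave %activity.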

In assay [4] the target is Glucocorticoid receptor (Homo sapiens) (UniProt P04150). The assay can be described thus: GR-GFP Redistribution (AID 450;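 active = compounds whose dose series gives a full or clear partial fitted curve of increased nuclear translocation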; note: potency is the fitted concentration of half-maximal effect). Particulars: U2OS GR-GFP nuclear translocation, laser cytometry, 2 h.
Sequence of Glucocorticoid receptor (Homo sapiens) (P04150 whole entry, looked up, the tested form may be a part): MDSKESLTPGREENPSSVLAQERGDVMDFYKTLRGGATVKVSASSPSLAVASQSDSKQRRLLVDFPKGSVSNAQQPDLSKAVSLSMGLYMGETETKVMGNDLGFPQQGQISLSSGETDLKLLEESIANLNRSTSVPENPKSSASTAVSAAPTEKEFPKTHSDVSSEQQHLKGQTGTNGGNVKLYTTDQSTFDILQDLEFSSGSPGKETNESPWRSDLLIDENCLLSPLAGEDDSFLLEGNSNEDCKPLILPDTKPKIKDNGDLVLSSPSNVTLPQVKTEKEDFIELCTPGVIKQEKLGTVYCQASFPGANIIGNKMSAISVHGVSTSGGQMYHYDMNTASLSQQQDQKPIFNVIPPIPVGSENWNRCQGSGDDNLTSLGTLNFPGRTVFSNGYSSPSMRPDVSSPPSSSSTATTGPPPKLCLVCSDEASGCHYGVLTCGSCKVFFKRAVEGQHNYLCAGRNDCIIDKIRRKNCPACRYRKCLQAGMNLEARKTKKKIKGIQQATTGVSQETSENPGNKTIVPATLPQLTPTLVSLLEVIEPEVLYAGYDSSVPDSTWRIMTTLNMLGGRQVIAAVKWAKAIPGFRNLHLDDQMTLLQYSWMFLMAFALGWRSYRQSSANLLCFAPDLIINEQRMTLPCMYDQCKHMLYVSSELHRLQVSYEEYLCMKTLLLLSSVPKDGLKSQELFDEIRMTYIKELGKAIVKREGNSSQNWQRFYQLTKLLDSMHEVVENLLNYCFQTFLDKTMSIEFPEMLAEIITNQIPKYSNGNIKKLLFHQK
Assay [5] has the same target. The assay can be described thus: GR-EFC Redistribution (AID 451; calls by dose curve; note: potency is the fitted concentration of half-maximal effect). To be noted: CHO-K1 GR-EFC translocation, beta-gal luminescence, 2 h. The method, boiled down: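 CHO-K1 cells stably expressing nuclear-localized β-gal enzyme acceptor and GR fused C-terminally to the enzyme donor fragment; ligand-driven nuclear translocation restores β-gal by complementation. Compounds titrated up to 46 uM final, 2 h at 37 °C; luminescence read.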

The target of assay [6] is Mitogen-activated protein kinase 10 (Mus musculus) (UniProt Q61831). The experiment in a line: JNK3 AlphaScreen Assay (AID 530).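 Note: kinase came from lysate of stimulated human HepG2 cells; signal reports phosphorylation of biotinylated GST-cJun 1-79 at Ser73 with 10 µM ATP; % is set by controls: 0 for no effect and ±100 for the full control effect.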 Particulars: JNK3 lysate, c-Jun phosphorylation; series mostly up to 11.4 µM. Summed up:
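Inhibitors reduce antibody binding to phosphorylated biotin-cJun, lowering AlphaScreen luminescence. Lysates from HepG2 cells pre-activated by IL-1beta plus TNF-alpha supplied JNK3; compounds were titrated.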
For orientation: Alpha assays give light when donor and acceptor beads are brought close together.

Assay [7] in a line: Stat Signaling Pathway (AID 446).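 Note: ME-180 cervical cancer cells given 40 pM IL-6 alongside compound; SIE-controlled beta-lactamase reporter measured as 460/530 nm FRET emission ratio; % is set by controls: 0 for no effect and ±100 for the full control effect.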 To be noted: ME-180 SIE beta-lactamase reporter, IL-6 stimulated, 5 h; at 7.69 µM (top of the series) unless noted. Summed up:
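Reporter line: ME-180 cervical carcinoma, SIE-beta-lactamase. Treatment: compound with 40 pM IL-6, 5 hrs, 37 C, in low-serum OPTI-MEM with 10 mM HEPES pH 7.3. Detection: 460/530 nm fluorescence.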

In assay [8] the target is 3',5'-cyclic-AMP phosphodiesterase 4B (Homo sapiens) (UniProt Q07343). The experiment in a line: qHTS Assay for Inhibitors of PDE-IV (AID 607; active = well fitted activation curve with a large enough effect in the main read-out, with a control signal flat, not every such curve was filed as active; note: % of control where 0% means no effect). Particulars: HEK293 ACTOne CNG channel cells, membrane potential fluorescence; series mostly up to 22.9 µM. Summed up: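 Cell-based read-out of cAMP via a modified cyclic nucleotide-gated channel and membrane potential dye (535/590 nm) in HEK293 cells expressing PDE4 endogenously. Compounds tested up to 22.9 uM final; 100 uM RO 20-1724 reference.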
Sequence of 3',5'-cyclic-AMP phosphodiesterase 4B (Homo sapiens) (Q07343 whole entry, looked up): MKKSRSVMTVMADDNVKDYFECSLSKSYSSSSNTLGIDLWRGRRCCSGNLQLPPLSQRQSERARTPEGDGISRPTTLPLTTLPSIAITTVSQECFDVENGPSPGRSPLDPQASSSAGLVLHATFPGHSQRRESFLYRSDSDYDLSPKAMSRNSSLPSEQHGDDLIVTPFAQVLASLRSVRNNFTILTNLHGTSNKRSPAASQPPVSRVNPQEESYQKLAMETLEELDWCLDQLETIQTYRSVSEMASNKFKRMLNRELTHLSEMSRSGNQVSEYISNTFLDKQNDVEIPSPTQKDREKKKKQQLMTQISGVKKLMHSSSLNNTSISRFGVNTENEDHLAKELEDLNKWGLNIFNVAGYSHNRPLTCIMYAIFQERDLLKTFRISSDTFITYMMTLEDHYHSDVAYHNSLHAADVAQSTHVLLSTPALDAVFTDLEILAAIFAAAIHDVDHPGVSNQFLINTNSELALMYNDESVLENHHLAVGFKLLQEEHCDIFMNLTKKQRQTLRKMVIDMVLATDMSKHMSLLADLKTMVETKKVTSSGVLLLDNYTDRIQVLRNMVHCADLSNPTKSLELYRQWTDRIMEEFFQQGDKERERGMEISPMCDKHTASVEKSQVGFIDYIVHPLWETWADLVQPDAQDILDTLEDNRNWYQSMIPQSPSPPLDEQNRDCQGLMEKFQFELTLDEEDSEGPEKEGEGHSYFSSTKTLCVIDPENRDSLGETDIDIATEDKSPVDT

Assay [9] has as its target Cytochrome P450 2D6 (Homo sapiens) (UniProt P10635). The assay can be described thus: qHTS Assay for Inhibitors and Substrates of Cytochrome P450 2D6 (AID 891; active = well fitted curve in the direction sought with a large enough effect; an effect the other way counts as inactive or inconclusive; note: potency is the fitted concentration of half-maximal effect; nearly all actives have a fitted effect of over 60% in size). To be noted: recombinant CYP2D6, luciferin-ME EGE luminescence; series mostly up to 11.4 µM. The method, boiled down: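 Human CYP2D6 (5 nM) with 30 uM Luciferin-ME EGE (at Km) in 100 mM KPO4, compound preincubated 10 min, then NADPH regeneration system for 60 min at room temperature. Luciferin read by luminescence; normalized to 1.43 uM quinidine.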

In assay [10] the target is Cytochrome P450 2C19 (Homo sapiens) (UniProt P33261). The assay can be described thus: qHTS Assay for Inhibitors and Substrates of Cytochrome P450 2C19 (AID 899; active = well fitted curve in the direction sought with a large enough effect; an effect the other way counts as inactive or inconclusive; note: nearly all actives have a fitted effect of over 60% in size; note: potency is the fitted concentration of half-maximal effect; for activity, negative = inhibition: % is set by controls: 0 for no effect and ±100 for the full control effect). To be noted: recombinant CYP2C19, luciferin-H EGE luminescence; series mostly up to 11.4 µM. Summed up:
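In 50mM KPO4, the reaction held 5nM enzyme and KM-level (10uM) Luciferin-H EGE; it ran 60 min at 37C after NADPH regeneration and a 10 min compound preincubation. Luminescence values were scaled to 57uM ketoconazole as complete inhibition.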
On the technique in general: qHTS replaces the single test concentration by a dilution series.

Assay [11] deals with Cytochrome P450 3A4 (Homo sapiens) (UniProt P08684). The assay can be described thus: qHTS Assay for Activators of Cytochrome P450 3A4 (AID 885; active = well fitted curve in the direction sought with a large enough effect; an effect the other way counts as inactive or inconclusive; note: nearly all actives have a fitted effect of over 65% in size). Particulars: recombinant CYP3A4, Luciferin-PPXE luminescence, 60 min; series mostly up to 11.4 µM. Summed up: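 Signal was normalized against complete inhibition by 57 uM ketoconazole. The reaction used 20nM CYP3A4 with 25uM Luciferin-PPXE, 10-min compound preincubation and a 60-min NADPH-supported step at RT.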
Sequence of Cytochrome P450 3A4 (Homo sapiens) (P08684 whole entry, looked up): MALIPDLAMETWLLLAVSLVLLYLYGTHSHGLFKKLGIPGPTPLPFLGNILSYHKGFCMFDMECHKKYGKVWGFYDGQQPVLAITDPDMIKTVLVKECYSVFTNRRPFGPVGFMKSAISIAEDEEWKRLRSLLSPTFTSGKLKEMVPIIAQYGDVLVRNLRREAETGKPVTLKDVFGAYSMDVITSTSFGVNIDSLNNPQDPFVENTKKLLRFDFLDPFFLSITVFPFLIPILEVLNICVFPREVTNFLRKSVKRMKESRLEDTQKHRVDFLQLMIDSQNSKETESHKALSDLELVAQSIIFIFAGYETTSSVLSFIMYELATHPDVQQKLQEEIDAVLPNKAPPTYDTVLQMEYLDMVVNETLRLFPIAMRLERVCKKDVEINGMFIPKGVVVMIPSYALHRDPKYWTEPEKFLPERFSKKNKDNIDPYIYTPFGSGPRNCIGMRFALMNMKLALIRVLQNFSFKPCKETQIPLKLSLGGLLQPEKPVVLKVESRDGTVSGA

The target in assay [12] is Cytochrome P450 2C9 (Homo sapiens) (UniProt P11712). The assay can be described thus: qHTS Assay for Inhibitors and Substrates of Cytochrome P450 2C9 (AID 883; active = well fitted curve in the direction sought with a large enough effect; an effect the other way counts as inactive or inconclusive; note: potency is the fitted concentration of half-maximal effect; nearly all actives have a fitted effect of over 60% in size). Particulars: recombinant CYP2C9, luciferin-H luminescence, 60 min; series mostly up to 11.4 µM. The method, boiled down: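 CYP2C9 deoxyluciferin hydroxylation, 37C, 60 min with NADPH regeneration; 10nM enzyme, 100uM Luciferin-H (KM). Glo detection reagent stopped reaction; luminescence normalized to sulphaphenazole (57uM) full inhibition.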
Sequence of Cytochrome P450 2C9 (Homo sapiens) (P11712 whole entry, looked up): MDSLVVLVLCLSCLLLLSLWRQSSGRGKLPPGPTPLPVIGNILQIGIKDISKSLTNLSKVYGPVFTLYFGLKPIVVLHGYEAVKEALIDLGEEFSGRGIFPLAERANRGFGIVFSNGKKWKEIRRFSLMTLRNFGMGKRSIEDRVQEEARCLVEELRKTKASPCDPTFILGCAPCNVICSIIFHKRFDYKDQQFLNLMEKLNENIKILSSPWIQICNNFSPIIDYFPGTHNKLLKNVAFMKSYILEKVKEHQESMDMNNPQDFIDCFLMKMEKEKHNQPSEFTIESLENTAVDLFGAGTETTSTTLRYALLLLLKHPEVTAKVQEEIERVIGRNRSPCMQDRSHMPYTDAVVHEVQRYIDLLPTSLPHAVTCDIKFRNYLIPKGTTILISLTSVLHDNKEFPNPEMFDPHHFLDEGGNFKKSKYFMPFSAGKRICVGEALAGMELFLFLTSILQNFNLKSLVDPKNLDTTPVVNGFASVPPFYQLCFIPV

SMILES strings stand for the structures. Values without a mark were called inactive. Inconclusive results are not listed. Active and inactive are the calls of the source. Unless noted, calls come from the whole dose curve; as a rule, active = well fitted curve in either direction with a large enough effect (not every such curve was filed as active); inconclusive = small, poorly fitted or top-dose-only effect, or another doubt; inactive = flat fitted curve, though single readings scatter.

Sequence of Lysosomal acid glucosylceramidase (Homo sapiens) (P04062 whole entry, looked up): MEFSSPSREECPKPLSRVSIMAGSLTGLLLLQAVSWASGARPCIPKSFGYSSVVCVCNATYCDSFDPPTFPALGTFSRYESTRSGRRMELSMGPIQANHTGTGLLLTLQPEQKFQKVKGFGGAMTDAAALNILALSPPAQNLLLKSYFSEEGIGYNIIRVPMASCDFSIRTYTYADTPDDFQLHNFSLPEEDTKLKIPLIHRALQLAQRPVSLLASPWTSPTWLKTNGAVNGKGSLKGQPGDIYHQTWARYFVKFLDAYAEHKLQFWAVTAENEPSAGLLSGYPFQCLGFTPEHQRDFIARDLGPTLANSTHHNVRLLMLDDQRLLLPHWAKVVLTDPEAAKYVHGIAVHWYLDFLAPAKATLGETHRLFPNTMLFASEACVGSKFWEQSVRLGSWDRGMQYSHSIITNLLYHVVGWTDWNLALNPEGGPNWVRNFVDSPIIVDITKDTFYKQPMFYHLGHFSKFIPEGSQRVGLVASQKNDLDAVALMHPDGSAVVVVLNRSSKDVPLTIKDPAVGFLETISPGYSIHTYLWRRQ
Sequence of Cytochrome P450 1A2 (Homo sapiens) (P05177 whole entry, looked up): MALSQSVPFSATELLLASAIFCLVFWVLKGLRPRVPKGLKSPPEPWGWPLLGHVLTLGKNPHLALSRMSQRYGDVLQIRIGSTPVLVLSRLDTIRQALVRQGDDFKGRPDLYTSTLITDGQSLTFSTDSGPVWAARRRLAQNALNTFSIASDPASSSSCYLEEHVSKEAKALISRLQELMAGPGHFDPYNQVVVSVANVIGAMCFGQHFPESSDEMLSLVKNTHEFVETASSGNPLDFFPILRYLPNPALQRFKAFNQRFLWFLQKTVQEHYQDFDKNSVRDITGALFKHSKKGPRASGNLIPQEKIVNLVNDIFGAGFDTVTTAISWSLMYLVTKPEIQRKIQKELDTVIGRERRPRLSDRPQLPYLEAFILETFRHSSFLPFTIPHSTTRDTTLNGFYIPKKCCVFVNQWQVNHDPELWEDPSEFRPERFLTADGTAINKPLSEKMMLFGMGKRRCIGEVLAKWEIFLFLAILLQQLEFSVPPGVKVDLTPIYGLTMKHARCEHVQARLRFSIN
Sequence of Cytochrome P450 2D6 (Homo sapiens) (P10635 whole entry, looked up): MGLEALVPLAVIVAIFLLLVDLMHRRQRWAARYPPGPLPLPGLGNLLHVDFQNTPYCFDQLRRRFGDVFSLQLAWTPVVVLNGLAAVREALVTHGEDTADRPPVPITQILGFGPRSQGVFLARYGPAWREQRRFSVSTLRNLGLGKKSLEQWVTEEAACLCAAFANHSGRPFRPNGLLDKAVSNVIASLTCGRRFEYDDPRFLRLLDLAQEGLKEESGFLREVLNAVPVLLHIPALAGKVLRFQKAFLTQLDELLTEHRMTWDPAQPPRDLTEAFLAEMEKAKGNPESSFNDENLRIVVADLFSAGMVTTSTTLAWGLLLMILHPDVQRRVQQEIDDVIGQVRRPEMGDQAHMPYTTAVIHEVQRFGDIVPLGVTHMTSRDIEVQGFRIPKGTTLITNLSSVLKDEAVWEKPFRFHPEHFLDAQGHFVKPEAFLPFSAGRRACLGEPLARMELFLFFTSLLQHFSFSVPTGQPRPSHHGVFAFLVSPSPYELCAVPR
Sequence of Cytochrome P450 2C19 (Homo sapiens) (P33261 whole entry, looked up): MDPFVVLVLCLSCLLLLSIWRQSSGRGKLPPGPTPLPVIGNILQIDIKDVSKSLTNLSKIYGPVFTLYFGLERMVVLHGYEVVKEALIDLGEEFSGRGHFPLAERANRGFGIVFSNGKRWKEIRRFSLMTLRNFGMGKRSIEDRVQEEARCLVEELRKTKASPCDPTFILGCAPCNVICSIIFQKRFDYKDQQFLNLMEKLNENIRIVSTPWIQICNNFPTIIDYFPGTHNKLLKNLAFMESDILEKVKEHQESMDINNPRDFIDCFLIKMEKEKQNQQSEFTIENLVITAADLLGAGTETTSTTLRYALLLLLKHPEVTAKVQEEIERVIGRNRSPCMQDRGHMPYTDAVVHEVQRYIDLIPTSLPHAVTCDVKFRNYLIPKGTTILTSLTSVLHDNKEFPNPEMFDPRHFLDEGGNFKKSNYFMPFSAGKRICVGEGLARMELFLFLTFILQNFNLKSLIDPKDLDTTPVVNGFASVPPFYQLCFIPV

As for `COc1cccc2c1[C@H](CO)N1[C@H](C#N)[C@@H]3C[C@H](C(=O)O)[C@@H]([C@@H]1C2)N3C`, the Potency was more than 11.4 µM in assay [1], more than 46 µM in assay [4] and more than 9.22 µM in assay [5]. For the same compound, the activity change, negative = inhibition is -21% [at 2.29 µM] in [2] and -126% (active) in assay [3]. Moreover, the Potency result in assay [6] was “inactive”.
Take `CN(C)CCCN1c2ccc3ccccc3c2Sc2cccc(Cl)c21`: the Potency in assay [1] was more than 11.4 µM; in [2], 1 µM (active); in assay [4], more than 46 µM; in assay [5], more than 9.22 µM; in assay [9] it was 0.501 µM (active); in [10], 5.01 µM (active). The activity change, negative = inhibition in assay [3] is 1.06%. In addition, the activity, negative = inhibition in assay [7] is 2.06%. The Potency entry in assay [6] and in assay [8] was “inactive” in each case.
In the case of `COc1ccc(Oc2ncc3nc(CCc4ccccc4)c(=O)n(C4CC4)c3n2)cc1`, the Potency was more than 11.4 µM in assay [1]; 12.6 µM (active) in assay [2]; more than 9.22 µM in assay [4]; more than 46 µM in assay [5]; 1.58 µM (active) in [10]. Moreover, the activity change, negative = inhibition in [3] was 5.02%. In assay [7], the activity, negative = inhibition was -0.549%. For the same compound, the Potency result in assay [6] and in [11] was “inactive” each time.
Turning to `C[C@@H]1O[C@@H](O)[C@@H](O)[C@H](O)[C@H]1O`, the values for the Potency in [1], in assay [4] and in assay [5] were more than 11.4 µM, more than 46 µM and more than 9.22 µM, respectively. Also, the Potency entry in assay [2], in assay [6], in [8] and in assay [10] was “inactive” each time. Also, the activity change, negative = inhibition in assay [3] is 13.9%. Further, in assay [7], the activity, negative = inhibition is 6.79%.
For the compound `Oc1c(C(O)(c2ccccc2)c2ccc3ccccc3c2O)ccc2ccccc12`, the Potency was more than 11.4 µM in assay [1]; 1 µM (active) in [2]; more than 46 µM in assay [4]; more than 9.22 µM in [5]; 0.794 µM (active) in assay [12]; 0.794 µM (active) in assay [10]. The activity, negative = inhibition in assay [7] is -10.4%. For the same compound, the Potency entry in [8] was “inactive”.
Consider `O=C(Nc1cccc2cccnc12)[C@@H]1[C@@H](C(=O)O)[C@H]2CC[C@@H]1O2`, for which the figures for the Potency in [1], in assay [4] and in assay [5] were more than 11.4 µM, more than 46 µM and more than 9.22 µM, respectively. Besides, the Potency result in [2], in assay [6] and in assay [8] was “inactive” each time. Moreover, the activity, negative = inhibition in assay [7] was -11%.
On to `Nc1nc(Sc2ccc([N+](=O)[O-])c3nonc23)c2[nH]cnc2n1`, for which the Potency in [1] is more than 11.4 µM; in assay [4], more than 46 µM; in [5] it was more than 9.22 µM; in assay [12], 3.16 µM (active); in assay [10] it was 1.58 µM (active). Besides, in [2], the activity change, negative = inhibition was -26.1% [at 2.29 µM]. Further, the activity, negative = inhibition in [7] was -12.4%. Besides, the Potency result in [6] and in assay [8] was “inactive” throughout.
Regarding `C[C@@H]1CCCN(C[C@@H](O)CN2CCCc3ccccc32)C1`, the Potency in [1] is more than 11.4 µM; in assay [4], more than 46 µM; in assay [5], more than 9.22 µM; in [9], 1.58 µM (active). In addition, the Potency entry in [2], in assay [6] and in [8] was “inactive” throughout. Besides, in assay [3], the activity change, negative = inhibition is -7.43%. Also, in [7], the activity, negative = inhibition is 11.4%.
In the case of `CC(CC(=O)O)(CC(=O)O)c1ccccc1`, the Potency in [1] was more than 11.4 µM; in assay [4] it was more than 46 µM; in assay [5], more than 9.22 µM. For the same compound, the Potency entry in assay [2], in assay [6], in assay [8] and in assay [10] was “inactive” throughout. For the same compound, the activity change, negative = inhibition in assay [3] was 4.46%. In assay [7], the activity, negative = inhibition is 7.69%.
Regarding `CC(C)[C@@H](C)/C=C\[C@@H](C)[C@@H]1CC[C@H]2C3=CC=C4C[C@@H](O)CC[C@]4(C)[C@H]3CC[C@]21C`, the Potency in assay [1] was more than 11.4 µM; in [4], more than 46 µM; in [5] it was more than 9.22 µM. In addition, the Potency result in assay [2], in [6] and in assay [8] was “inactive” in each case. For the same compound, the activity change, negative = inhibition in [3] is 25.1%.
In the case of `Cc1ccc(-c2nc(-c3nccc4ccccc34)oc2-c2ccccc2)cc1`, the Potency is more than 11.4 µM in assay [1], 2.51 µM (active) in [2], more than 46 µM in assay [4] and more than 9.22 µM in assay [5]. In addition, the activity, negative = inhibition in assay [7] is 24.1%. Also, the Potency result in assay [6] and in assay [8] was “inactive” in each case.
Regarding `CSc1ccc2c(c1)N(CCCN(C)C)c1ccccc1S2`, the Potency in assay [1] is more than 11.4 µM; in assay [2], 1.26 µM (active); in assay [4] it was more than 46 µM; in assay [5] it was more than 9.22 µM; in assay [9], 0.501 µM (active). In assay [7], the activity, negative = inhibition was 2.23%. Also, the Potency entry in assay [6] and in assay [8] was “inactive” in each case.
Consider `N#Cc1c(NC(=O)C(F)(F)F)sc2c3c(=O)c4ccccc4c(=O)c=3oc3ccccc3c12`, for which the Potency in [1] is more than 11.4 µM; in assay [2], 1 µM (active); in [4], more than 46 µM; in assay [5], more than 9.22 µM; in assay [12], 0.0501 µM (active); in assay [10], 0.501 µM (active). Also, the activity change, negative = inhibition in assay [3] is 13.7%. The activity, negative = inhibition in assay [7] is 0.0272%. The Potency result in [6] and in [11] was “inactive” in each case.
In the case of `O=C(O)C(Cc1cccs1)C(=O)O`, the Potency was more than 11.4 µM in [1], more than 46 µM in [4] and more than 9.22 µM in assay [5]. Besides, the activity change, negative = inhibition in assay [2] is -2.1% [at 2.29 µM]; in [3] it was 8.62%. Also, in assay [7], the activity, negative = inhibition is 0.541%. Moreover, the Potency entry in assay [6], in assay [8] and in assay [10] was “inactive” each time.
As for `C[C@H]1CC(C)(C)C[C@@](OCCN2CCCCC2)(c2ccccc2)C1`, the Potency is more than 11.4 µM in assay [1], more than 46 µM in assay [4], more than 9.22 µM in assay [5] and 0.631 µM (active) in assay [9]. The Potency entry in assay [2], in [6] and in assay [11] was “inactive” throughout. For the same compound, in assay [7], the activity, negative = inhibition was 7.87%.
For `CCN(CC)CCN1c2ccccc2Sc2ccc3ccccc3c21`, the Potency was more than 11.4 µM in assay [1]; 3.98 µM (active) in assay [2]; more than 46 µM in assay [4]; more than 9.22 µM in assay [5]; 0.631 µM (active) in [9]. The activity, negative = inhibition in [7] was 4.26%. The Potency entry in [6] and in assay [8] was “inactive” throughout.

These data come from PubChem BioAssay (NCATS).
